Compound activity from PubChem.
BAZ2B inh = blocks human BAZ2B. Q9UIF8. AlphaScreen BAZ2B-H3K14Ac peptide displacement. Potency, µM (series often up to 114 µM), for the others: top-dose activity change, negative = inhibition, most hits filed as inhibitors. 360,000 tested, 4.4% active; note: % is set by controls: 0 for no effect and ±100 for the full control effect; nearly all actives have a fitted effect of over 60% in size
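In this displacement format the biotinylated H3(5-23) peptide acetylated at Lys14 serves as ligand at 50 nM, with BAZ2B at 50 nM in PBS pH 7.4 containing 0.01% Tween-20. Donor and acceptor beads are 10 ug/mL final.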
JMJD2A Tudor inh = JMJD2A Tudor domain (human) inhibition; AID 504339; AlphaScreen JMJD2A-Tudor / H3K4me3 peptide binding; 390,000 tested, 4.4% active; O75164; Potency, µM (series often up to 114 µM), inactives show at the highest dose activity change, negative = inhibition, actives largely listed as inhibitors; note: % is set by controls: 0 for no effect and ±100 for the full control effect; nearly all actives have a fitted effect of over 50% in size
G9a block = inhibitors of human histone lysine methyltransferase G9a; 350,000 tested, 8.8% active; Potency, µM (highest dose often 102 µM), without a hit: top-dose activity, negative = inhibition, most hits filed as inhibitors; G9a H3K9 monomethylation, AlphaScreen, 2 h; AID 504332; note: % is set by controls: 0 for no effect and ±100 for the full control effect; nearly all actives have a fitted effect of over 75% in size
Target sequence (Q96KQ7 913-1193 limits assumed): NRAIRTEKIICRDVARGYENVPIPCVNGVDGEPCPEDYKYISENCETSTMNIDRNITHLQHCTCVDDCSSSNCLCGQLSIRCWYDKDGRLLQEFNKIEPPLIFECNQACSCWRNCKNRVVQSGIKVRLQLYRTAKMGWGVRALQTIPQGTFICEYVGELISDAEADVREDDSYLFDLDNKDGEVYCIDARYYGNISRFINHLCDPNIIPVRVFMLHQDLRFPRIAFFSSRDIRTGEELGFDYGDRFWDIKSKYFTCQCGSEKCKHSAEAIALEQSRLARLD
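Using a bead-based AlphaScreen, monomethylated H3K9 product from 2 h room-temperature reactions (G9a 20 nM, peptide 500 nM, SAM 20 uM) was detected with 0.5 ug/mL rabbit anti-H3K9me1 antibody.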
HP1b chromo inh = blocks HP1-beta chromodomain binding to methylated histone tails; P83916; AlphaScreen HP1-beta / biotin-H3K9me3 peptide binding; Potency, µM (top dose mostly 114 µM), inactives show at the top dose activity change, negative = inhibition, most hits filed as inhibitors; 390,000 tested, 0.56% active; note: nearly all actives have a fitted effect of over 70% in size
Target sequence (P83916 whole entry, looked up): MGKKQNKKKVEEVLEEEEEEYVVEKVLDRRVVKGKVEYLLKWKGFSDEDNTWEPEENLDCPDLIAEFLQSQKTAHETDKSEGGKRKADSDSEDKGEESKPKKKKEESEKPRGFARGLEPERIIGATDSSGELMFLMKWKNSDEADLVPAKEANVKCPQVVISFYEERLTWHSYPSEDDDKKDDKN
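Compound inhibition of the preformed complex between 50 nM HP1-beta and 50 nM biotinylated H3K9me3 peptide was read by AlphaScreen. Buffer was PBS pH 7.4 with 0.01% Tween-20. Incubations ran 30 min at room temperature, with 10 ug/mL donor/acceptor beads.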
Sfp inh = Sfp phosphopantetheinyl transferase inhibition | Q9F4F7 | Biochemical Sfp PPTase activity, qHTS | Potency, µM, without a hit: largest response in the series, negative = inhibition, usual class: inhibitors | 310,000 tested, 3.5% active;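 note: the enzyme is Sfp with the accession as filed and its product quenches rhodamine fluorescence; 0% = enzyme reaction without inhibitor and -100% = no enzyme wells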
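Fluorescence-quenching assay with 15 nM Sfp, 5 uM rhodamine-CoA and 12.5 uM BHQ-2-labelled ybbR peptide in pH 7.6 Hepes/MgCl2 buffer. Enzyme was pre-incubated with compound for 15 min at room temperature. Rate was taken from the 30-min fluorescence change (525/598 nm).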
* hit, by the source's call; i = inactive; ? = inconclusive; / = no result given; [ ] = remark or other dose. Compounds with a hit are over-represented: about 12% of the library has one in this group of screens. Calls come from the whole dose curve; as a rule, active = well fitted curve in the direction sought with a large enough effect; inconclusive = small, poorly fitted or top-dose-only effect, or another doubt; inactive = no such curve, though single readings can be large; an effect the other way counts as inactive or inconclusive. Potency is the fitted concentration of half-maximal effect.

SMILES	BAZ2B inh	JMJD2A Tudor inh	G9a block	HP1b chromo inh	Sfp inh
Cc1n[nH]c(=O)nc1NCCc1ccccc1	-4.5%	21.1%	89.1µM*	16.1%	0.2%
COc1cccc2c(=O)c3c([nH]c12)OC(C)(C)C3	/	-6.8%	/	19.7%	/
CCOC(=O)c1cc(C(=O)Nc2sc3c(c2C#N)CCCC3)nn1C	16.5%	-11.6%	11.2µM*	-7.3%	35.5µM*
CC1=CC(C)(C)N(C(=O)CSc2nnc(N)s2)c2cc(C)c(C)cc21	-27.7%	-18.7%	74.4%[59 µM]	27.6%	27.7%
Cc1ccc(C)c(N(Cc2cc3ccc(C)cc3[nH]c2=O)C(=O)c2ccco2)c1	-8.5%	-15.3%	-4.5%[59 µM]	15.4%	-16.1%
O=C(NNC(=O)c1cc2cc(Br)ccc2oc1=O)c1ccc(O)cc1O	11.2µM*	?	-3.0%	-0.1%	-24.7%
CCOC(=O)N1CCN(C(=O)COc2cccc3c2CCN(Cc2ccc(F)cc2)C3=O)CC1	-7.5%	-4.8%	-2.8%	36.7%	9.2%
CCOC(=O)c1c(C)sc(-c2c(-c3cc(C)ccc3C)[nH]c3c2c(=O)[nH]c(=O)n3C)c1O	50.1µM*	-27.2%	?	9.6%	/
COc1ccc(N2CCN(C(=O)COc3ccccc3C#N)CC2)cc1	-32.4%	-25.8%	?	1.3%	/
O=c1nc2s/c(=C\c3ccco3)c(=O)n2nc1Cc1ccc(F)cc1	22.4µM*	56.2µM*	?	?	44.7µM*
CC1OC(Oc2c(-c3cc(O)c(O)c(O)c3)oc3cc(O)cc(O)c3c2=O)C(O)C(O)C1O (stereo not drawn)	-23.6%	?	39.8µM*	-22.5%	7.94µM*
COc1ccc(S(=O)(=O)N2CCC(C(=O)c3ccc4c(c3)OCCO4)CC2)cc1	4.1%	-8.4%	9.8%[59 µM]	17.1%	15.7%
CCOC(=O)C1CCCN(CC(=O)Nc2cccc(C(C)=O)c2)C1 (stereo not drawn)	50.1µM*	22.4µM*	17.8µM*	?	?
CN(C)c1ccc(CNc2ccc3c(c2)ncn3C(C)(C)C)cc1	15.8µM*	14.1µM*	22.4µM*	35.5µM*	-28.9%
C=CC[n+]1c(C)csc1Nc1cccc(Br)c1	/	?	31.6µM*	?	-16.3%
CCOC(=O)c1[nH]c(C)c(/C(O)=C2\C(=O)C(=O)N(CCCN3CCOCC3)C2c2cccs2)c1C (stereo not drawn)	-14.7%	-16.7%	/	28.0%	-17.8%
OCCN1CCN(CCOc2cccc(Cl)c2)CC1	?	?	/	26.4%	6.1%
S=C(NCCN1CCOCC1)Nc1ccc(Nc2ccccc2)cc1	?	-30.2%	/	?	-2.4%
CC(C)C(=O)OCC(=O)[C@@]12OC(C3CCCCC3)O[C@@H]1CC1C3CCC4=CC(=O)C=C[C@]4(C)C3[C@@H](O)C[C@@]12C (stereo partly drawn)	/	/	-3.3%[12.7 µM]	/	12.3%
CCc1nn2c(N(C)CCO)cc(C)nc2c1-c1ccc(F)cc1	-5.5%	9.9%	/	61.1%	-1.2%
CCOC(=O)C1CCCN(C(=O)CSc2ccc(Br)cc2)C1 (stereo not drawn)	14.6%	14.1µM*	34.0%	-12.2%	-0.9%
NC(=O)CC(NC(=O)Cc1cccc2ccccc12)c1ccc(N2CCC(N3CCCCC3)CC2)c([N+](=O)[O-])c1 (stereo not drawn)	-36.9%	-27.1%	/	35.5%	2.7%
CC(=O)Nc1ccc(OC(=O)Oc2ccc(NC(C)=O)cc2)cc1	11.2%	5.1%	?	44.4%	15.1%
CC(C)c1ccc(NC(=O)C2C3C=CC4(O3)C2C(=O)N(CCCN2CCCCC2)C4C(=O)NC2CCCCC2)cc1 (stereo not drawn)	3.2%	-8.1%	-17.8%	-8.2%	8.0%
CCOC(=O)c1c(N)sc(C(=O)Nc2ccc3c(c2)OCO3)c1C	-37.3%	-33.8%	-11.8%[12.7 µM]	4.1%	6.0%
SMILES	BAZ2B inh	JMJD2A Tudor inh	G9a block	HP1b chromo inh	Sfp inh
COc1ccc(OC)c(Nc2nc(NCCCN(C)C)nc(N)c2[N+](=O)[O-])c1	31.6µM*	35.5µM*	44.7µM*	-21.2%	-10.8%
O=C(N[C@@H](Cc1ccccc1)C(=O)N1CCN(S(=O)(=O)c2cccc(F)c2)CC1)c1ccco1	-13.4%	-13.4%	-33.7%[12.7 µM]	30.8%	/
O=C1C=C(c2ccc(C(=O)O)cc2)C[C@@H](c2ccc3c(c2)OCO3)C1	50.1µM*	79.4µM*	1.6%[0.501 µM]	0.6%	/
O=C(O)CC(CCc1ccccc1)OC1OC(CO)C(O)C(O)C1O (stereo not drawn)	?	8.91µM*	?	?	-8.0%
CCOC(=O)c1c(NC(=O)C(Sc2ccccc2)c2ccccc2)sc(C(N)=O)c1C (stereo not drawn)	10.9%	-6.3%	7.94µM*	22.2%	-6.7%
CCc1cccc(NC(=O)CS(=O)Cc2nc(-c3ccc(C)cc3)oc2C)c1 (stereo not drawn)	-38.9%	-29.2%	44.7µM*	0.8%	-9.6%
CCOc1ccc(CN(C)CC(=O)Nc2ccccc2C(=O)NC2CC2)cc1	0.9%	-10.8%	-2.9%	26.6%	/
COc1cccc(CNC(=O)CN2C(=O)N(c3cccc(Cl)c3)S(=O)(=O)c3ccccc32)c1OC	3.6%	-7.7%	4.2%[59 µM]	45.8%	/
CCOC(=O)c1nnn(-c2nonc2N)c1-c1ccccc1Cl	-6.3%	0.7%	7.6%	38.2%	3.2%
O=C(CCN1C(=O)C2C3C=CC(C3)C2C1=O)N1CCN(c2ccc([N+](=O)[O-])cc2)CC1 (stereo not drawn)	-15.4%	-12.7%	-37.2%	29.9%	-0.5%
C=CCN1C(=O)[C@@H]2Cc3c([nH]c4ccccc34)C(c3ccc(O)cc3)N2C1=S (stereo partly drawn)	?	?	44.7µM*	2.9%	11.0%
CC(Oc1ccc2c(-c3ccccc3)cc(=O)oc2c1)C(=O)NC(Cc1c[nH]c2ccc(O)cc12)C(=O)O (stereo not drawn)	?	?	/	11.0%	-1.3%
CC1CN(C)C(C)CC1OC(=O)C(c1ccccc1)c1ccccc1 (stereo not drawn)	/	-29.5%	/	32.5%	/
CCN(CC)c1ccc(C2Nc3cccc4cccc(c34)N2)cc1	-27.8%	?	/	?	-13.3%
O=C(CCNC(=O)c1ccc([N+](=O)[O-])cc1)Nc1nccs1	-17.3%	-0.6%	50.1µM*	44.9%	11.5%
COCc1cc(C)nc(N/N=C/c2ccc(-c3ccc(C(=O)O)c(Cl)c3)o2)c1C#N	79.4µM*	/	11.2µM*	/	-5.6%
Cc1cc(C(=O)CSc2nc3ccc(Cl)cc3[nH]2)c(C)n1CC1CCCO1 (stereo not drawn)	?	?	44.7µM*	-24.2%	-1.2%
COc1cccc(/C=N/NC(=O)c2oc3nc(-c4ccccc4)cc(-c4ccco4)c3c2N)c1	-19.6%	-9.7%	31.6µM*	36.9%	-12.8%
Oc1ccc(Nc2ncnc3scc(-c4ccccc4)c23)cc1	-2.5%	-8.0%	-34.2%[59 µM]	13.1%	10.8%
C#CCOCCOCCOCCNc1nc(N2CCN(C(=O)[C@H](CCCCN)n3cc([C@@H](N)CO)nn3)CC2)nc(N2CCN(C(=O)[C@H](Cc3ccc(O)cc3)n3cc([C@@H](N)CC(C)C)nn3)CC2)n1	31.6µM*	56.2µM*	?	26.0%	6.0%
CCC(C)(C)NC(=O)c1ccc2c(c1)OCCO2	-3.4%	7.9%	-0.1%	22.5%	14.7%
C=CCn1c(C)cc(C(=O)CSc2n[nH]c(N)n2)c1C	-2.5%	?	31.6µM*	8.3%	-11.5%
COc1ccc(/C(=N\Nc2ccccc2C(=O)O)c2ccccc2)cc1	-33.6%	?	35.5µM*	-2.9%	2.1%
Cc1cc(C)n(-c2nc3ccccc3nc2NCCc2ccccc2)n1	408.8%	365.5%	433.5%	i	?
CN1C=CC=C/C1=C1/SC(=S)N(Cc2ccccc2)C1=O	39.8µM*	?	?	?	?
